Several values for one entry are separate records, joined by “and”; a condition that tells them apart may be missing. Equal values may be shown once. Records with an inconclusive call do not appear. A call without a number means that no potency is given here. Activity calls are given as the source filed them. Calls come from the whole dose curve; as a rule, active = well fitted inhibition curve with a large enough effect; inconclusive = small, poorly fitted or top-dose-only effect; inactive = flat fitted curve, though single readings scatter.
Assay: Secondary Assay for lipid storage modulators: Cytotoxcity for probe SAR round 2
Conditions: Drosophila S3 cells viability, CellTiter-Glo ATP luminescence, 24 h; series mostly up to 46.1 µM
Excerpt: NIH Molecular Libraries Probe Production Centers Network [MLPCN] NIH Chemical Genomics Center [NCGC] MLPCN Grant: 1 R03 MH085686-01 Assay Submitter (PI): Beller, Mathias; Max-Planck-Institut fur Biophysikalische Chemie, Germany. NCGC Assay Overview: Storing lipids as a reservoir for energy or the anabolism of elementary metabolites is a common feature of probably all cells and is conserved from bacteria to humans. The universal cellular lipid storage organelle is the so-called lipid storage droplet (LD). Although ubiquitous, LDs share a simple structure composed of a hydrophobic core that harbors the storage lipids, which is shielded by a droplet-specific phospholipid monolayer to which proteins are attached. The current model of LD biogenesis involves an incorporation of the lipid core into the membrane leaflets of the endoplasmic reticulum (ER) followed by a subsequent budding-like maturation of a LD, which ultimately pinches off. Once released, LD volume can increase by localized lipogenesis or fusion of existing droplet. Storage lipids are re-mobilized enzymatically by lipase activity. Lipase regulation in the adipocyte is heavily studied and involves multiple components including catecholamine signaling, the LD-associated proteins Perilipin and comparative gene identification (CGI-58) and at least two lipases named hormone sensitive lipase (HSL) and adipocyte triglyceride lipase (ATGL). LD regulation outside of the adipocyte is poorly understood and only few components are known. However, there is an urgent need to learn more about ectopic fat depots as mislocalized storage of lipids, for example in the liver or muscle, is an eminent health problem associated with insulin resistance or the metabolic syndrome. We developed a laser-scanning cytometer assay to enable 1,536-well screening and combined the results of the small molecules screen with an RNAi database based on lipid storage. The compound was tested here for cytotoxcity using CellTiter-Glo.
Assay Protocol Summary: Cytotoxcity assay was performed with embryonic Drosophila S3 cells (Bloomington Drosophila Genomics Resource Center [DGRC]). We dispensed 4 uL of cells at 1.25 x 10^6 cells/mL into Greiner solid white 1,536-well plates with a bottle-valve solenoid-based dispenser (Aurora) to obtain 5,000 cells/well. A total of 23 nL of compound solution of different concentrations were transferred to the assay plates using a Kalypsys pin tool equipped with a 1,536-pin array containing 10-nL slotted pins (FP1S10, 0.457-mm diameter, 50.8 mm long; V&P Scientific). One microliter of oleic acid (400 uM) was added, and the plate was lidded with stainless steel rubber gasket lined lids containing pinholes. After 24 hrs of incubation at 24 degrees Celsius and 95% humidity, 4 uL of CellTiter-Glo (Promega) was added to the wells. Luminescence was detected on the Perkin Elmer ViewLux.

Row | SMILES | Potency
1 | CCOC(=O)C1CCN(C(=O)C(C)(C)NC(=O)Nc2ccc(N)cc2)CC1 | inactive
2 | CCOC(=O)C1CCN(C(=O)C(C)(C)NC(=O)Nc2ccc3ccccc3c2)CC1 | inactive
3 | CCOC(=O)C1CCN(C(=O)C(C)(C)NC(=O)Nc2ccc(CN3CCOCC3)cc2)CC1 | inactive
4 | CCOC(=O)C1CCN(C(=O)C(C)(C)NC(=O)Nc2ccc(F)c(F)c2)CC1 | inactive
5 | CC(C)(NC(=O)Nc1ccccc1Cl)C(=O)N1CCC(C(=O)O)CC1 | inactive
6 | O=C(NC1CCCc2c1cnn2-c1ccc(F)cc1F)c1ccccc1 (configuration not stated) | 4.99 µM (active)
7 | CCN(CC)C(=O)C1CCN(C(=O)C(C)(C)NC(=O)Nc2ccccc2Cl)CC1 | inactive
8 | CC(C)(C)OC(=O)NCCOCCOCCOc1ccc(-n2ncc3c2CCCC3NC(=O)c2ccccn2)cc1 (configuration not stated) | 3.15 µM (active)
9 | CCNC(=O)C1CCN(C(=O)C(C)(C)NC(=O)Nc2ccccc2Cl)CC1 | inactive
10 | CC(C)(C)OC(=O)NCCOCCOCCOc1cccc(-n2ncc3c2CCCC3NC(=O)c2ccccn2)c1 (configuration not stated) | 5.6 µM (active)
11 | CCOC(=O)C1CCN(C(=O)C(C)(C)NC(=O)Nc2ccccc2Cl)CC1 | inactive
12 | O=C(NC1CCCc2c1cnn2-c1ccc(F)cc1F)c1ccccn1 (configuration not stated) | 7.05 µM (active) and 11.2 µM (active)
13 | CCOC(=O)C1CCN(C(=O)C(C)(C)NC(=O)Nc2cccc(C(=O)OC)c2)CC1 | inactive
14 | O=C(N[C@H]1CCCc2c1cnn2-c1ccc(F)cc1F)c1ccccn1 | inactive
15 | CCOC(=O)C1CCN(C(=O)C(C)(C)NC(=O)Nc2cccc(-c3csc(C)n3)c2)CC1 | inactive
16 | CCOC(=O)C1CCN(C(=O)C(C)(C)NC(=O)Nc2cccc(OC)c2)CC1 | inactive
17 | CCOC(=O)C1CCN(C(=O)C(C)(C)NC(=O)Nc2ccc(Cl)cc2Cl)CC1 | inactive
18 | CCOC(=O)C1CCN(C(=O)C(C)(C)NC(=O)Nc2ccc(C#N)cc2)CC1 | inactive
19 | CCOC(=O)C1CCN(C(=O)C(C)(C)NC(=O)Nc2ccc3c(c2)CCC3)CC1 | inactive
20 | O=C(NC1CCCc2c1cnn2-c1ccc(F)cc1F)c1cccs1 (configuration not stated) | 5.6 µM (active)
21 | CCOC(=O)C1CCN(C(=O)C(C)(C)NC(=O)Nc2ccc(N(C)C)cc2)CC1 | inactive
22 | CCOC(=O)C1CCN(C(=O)C(C)(C)NC(=O)Nc2ccc(OC)c(Cl)c2)CC1 | inactive

From PubChem BioAssay AID504433 (National Center for Advancing Translational Sciences (NCATS), 2011)
